Among the data in the supplement of paper PMC10849652 are log2 fold change values, retold here.

Experiment in all cases: log2 fold change, soluble protein after heating vs DMSO (PISA); higher = thermal stabilisation; K562 lysate, 10 uM; active = over 0.2 and 3.5 SD of the protein, either way, in both replicates (recomputed)
Compound in one assay: Cc1cn(-c2cc(NC(=O)c3ccc(C)c(Nc4nccc(-c5cccnc5)n4)c3)cc(C(F)(F)F)c2)cn1 [nilotinib]
The gist of the method: (§1)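 Soluble protein was defined as the supernatant remaining after 21,000xg for 90 min, following pooling of heated aliquots and adjustment to 0.5% NP-40 at 4°C. Before that, crude K562 extract at 1 mg/mL protein in PBS pH 7.4 with 1 mM MgCl2 was treated with 10 μM compound for 30 min and heated for 3 min across 48°C-58°C. Quantification used TMTpro 16plex LC-MS/MS with channel sums equalised, and values are log-two fold changes in thermal stability relative to solvent controls from duplicates.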

Compound in assay [1]: Cc1nc(Nc2n[nH]c3c2CN(C(=O)N[C@H](CN(C)C)c2ccccc2)C3(C)C)c2sccc2n1
The gist of the method: as §1

Compound in a further assay: Cc1nc(Nc2ncc(C(=O)Nc3c(C)cccc3Cl)s2)cc(N2CCN(CCO)CC2)n1 [dasatinib]
Summed up: as §1

Compound in assay [2]: Cc1ncc(-c2ccnc(Nc3ccc(S(C)(=O)=O)cc3)n2)n1C(C)C
Summed up: as §1

Compound in assay [3]: Cn1cc(-c2ccc3c(c2)CCN3C(=O)Cc2cccc(C(F)(F)F)c2)c2c(N)ncnc21
Summed up: as §1

Compound in another assay: Cn1cc(CNCC2CCN(c3ncc(C(=O)NO)cn3)CC2)c2ccccc21 [quisinostat]
Summed up: as §1

Compound in the next assay: Cn1cncc1[C@@](N)(c1ccc(Cl)cc1)c1ccc2c(c1)c(-c1cccc(Cl)c1)cc(=O)n2C [tipifarnib]
Summed up:
as §1

Compound in assay [4]: NC(=O)Nc1cc(-c2cccc(F)c2)sc1C(=O)N[C@H]1CCCNC1
The gist of the method:
as §1

Compound in assay [5]: NC(=O)c1cnc(N[C@@H]2CCCC[C@@H]2N)nc1Nc1cccc(-n2nccn2)c1
Summed up: as §1

Compound in assay [6]: NC1(c2ccc(-c3nc4ccn5c(=O)[nH]nc5c4cc3-c3ccccc3)cc2)CCC1
Summed up: as §1

Of roughly 8,800 targets only a part is listed; those with a hit were picked by preference. About 0.5% of all pairs of compound and target were hits. Unmarked numbers belong to inactive results.

UniProt Q9NWB6, sequence (Q9NWB6 whole entry, looked up): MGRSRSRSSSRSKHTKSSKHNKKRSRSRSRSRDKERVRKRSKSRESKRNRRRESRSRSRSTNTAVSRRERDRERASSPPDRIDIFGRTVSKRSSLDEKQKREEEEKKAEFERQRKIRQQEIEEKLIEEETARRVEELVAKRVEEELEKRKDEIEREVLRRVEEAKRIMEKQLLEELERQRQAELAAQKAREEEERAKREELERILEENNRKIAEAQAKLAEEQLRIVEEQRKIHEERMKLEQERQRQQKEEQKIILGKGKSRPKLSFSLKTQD
UniProt Q9BT30, sequence (Q9BT30 whole entry, looked up): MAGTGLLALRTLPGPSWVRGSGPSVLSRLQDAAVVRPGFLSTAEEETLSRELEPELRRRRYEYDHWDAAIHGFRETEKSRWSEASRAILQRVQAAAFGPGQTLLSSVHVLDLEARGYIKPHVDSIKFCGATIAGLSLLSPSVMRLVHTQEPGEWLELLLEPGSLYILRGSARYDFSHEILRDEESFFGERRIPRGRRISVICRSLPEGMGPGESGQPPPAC
UniProt P14621, sequence (P14621 whole entry, looked up): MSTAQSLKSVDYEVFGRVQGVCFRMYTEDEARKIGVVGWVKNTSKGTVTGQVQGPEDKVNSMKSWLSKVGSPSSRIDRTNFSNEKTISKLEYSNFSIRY
UniProt Q9BR61, sequence (Q9BR61 whole entry, looked up): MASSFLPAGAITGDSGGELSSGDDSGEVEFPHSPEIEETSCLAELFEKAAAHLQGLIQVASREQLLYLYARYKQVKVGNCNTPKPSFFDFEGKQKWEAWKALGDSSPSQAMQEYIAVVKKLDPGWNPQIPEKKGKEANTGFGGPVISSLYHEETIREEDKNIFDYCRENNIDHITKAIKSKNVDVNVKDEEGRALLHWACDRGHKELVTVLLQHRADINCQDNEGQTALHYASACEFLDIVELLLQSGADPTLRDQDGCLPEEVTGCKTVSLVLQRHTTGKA
UniProt O00116, sequence (O00116 whole entry, looked up): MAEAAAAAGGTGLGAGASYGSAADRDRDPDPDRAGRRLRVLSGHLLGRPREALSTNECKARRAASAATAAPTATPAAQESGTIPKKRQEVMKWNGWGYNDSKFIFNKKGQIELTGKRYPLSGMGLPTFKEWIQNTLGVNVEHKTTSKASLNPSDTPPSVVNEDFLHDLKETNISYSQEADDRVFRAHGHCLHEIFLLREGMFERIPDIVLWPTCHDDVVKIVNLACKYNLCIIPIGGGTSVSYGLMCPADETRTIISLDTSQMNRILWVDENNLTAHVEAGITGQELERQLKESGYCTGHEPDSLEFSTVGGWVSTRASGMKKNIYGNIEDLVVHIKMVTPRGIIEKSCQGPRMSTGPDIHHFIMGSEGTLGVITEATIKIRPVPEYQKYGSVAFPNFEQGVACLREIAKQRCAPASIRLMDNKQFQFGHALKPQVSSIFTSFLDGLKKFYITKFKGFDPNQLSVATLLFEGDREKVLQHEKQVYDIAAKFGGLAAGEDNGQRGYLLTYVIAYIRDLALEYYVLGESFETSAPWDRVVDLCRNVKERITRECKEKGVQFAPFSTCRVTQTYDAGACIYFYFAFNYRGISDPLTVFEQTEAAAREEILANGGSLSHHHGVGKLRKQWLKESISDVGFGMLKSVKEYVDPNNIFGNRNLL
UniProt Q8N302, sequence (Q8N302 whole entry, looked up): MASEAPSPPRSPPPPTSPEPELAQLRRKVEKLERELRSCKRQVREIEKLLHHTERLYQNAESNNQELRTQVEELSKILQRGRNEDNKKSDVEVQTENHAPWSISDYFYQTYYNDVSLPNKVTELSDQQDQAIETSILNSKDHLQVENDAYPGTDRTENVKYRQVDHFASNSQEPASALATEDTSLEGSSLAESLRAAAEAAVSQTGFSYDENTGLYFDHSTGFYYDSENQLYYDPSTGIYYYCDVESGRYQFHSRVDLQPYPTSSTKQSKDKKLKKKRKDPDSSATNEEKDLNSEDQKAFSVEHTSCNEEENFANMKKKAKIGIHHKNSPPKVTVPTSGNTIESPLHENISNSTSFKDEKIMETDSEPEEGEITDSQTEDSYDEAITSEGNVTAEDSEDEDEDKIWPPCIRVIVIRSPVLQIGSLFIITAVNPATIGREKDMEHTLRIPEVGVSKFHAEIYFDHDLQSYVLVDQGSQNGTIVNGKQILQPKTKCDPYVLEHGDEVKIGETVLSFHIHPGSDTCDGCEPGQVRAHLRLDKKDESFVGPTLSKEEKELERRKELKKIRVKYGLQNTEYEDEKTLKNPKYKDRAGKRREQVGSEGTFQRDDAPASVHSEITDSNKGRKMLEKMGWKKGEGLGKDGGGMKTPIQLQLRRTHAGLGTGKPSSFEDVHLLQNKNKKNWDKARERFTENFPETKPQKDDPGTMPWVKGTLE
UniProt P30838, sequence (P30838 whole entry, looked up): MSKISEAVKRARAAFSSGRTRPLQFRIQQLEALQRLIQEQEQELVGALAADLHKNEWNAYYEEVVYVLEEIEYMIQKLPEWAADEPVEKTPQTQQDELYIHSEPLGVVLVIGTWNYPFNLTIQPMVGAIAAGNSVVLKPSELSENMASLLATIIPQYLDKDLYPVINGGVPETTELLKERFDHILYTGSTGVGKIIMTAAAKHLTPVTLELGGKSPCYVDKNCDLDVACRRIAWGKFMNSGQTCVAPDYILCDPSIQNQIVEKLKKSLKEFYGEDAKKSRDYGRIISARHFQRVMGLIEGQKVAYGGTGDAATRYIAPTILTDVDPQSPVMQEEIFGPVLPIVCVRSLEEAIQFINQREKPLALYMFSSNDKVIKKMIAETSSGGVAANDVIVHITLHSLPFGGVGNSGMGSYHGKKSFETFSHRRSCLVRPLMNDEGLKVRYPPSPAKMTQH
UniProt Q6P1M9, sequence (Q6P1M9 whole entry, looked up): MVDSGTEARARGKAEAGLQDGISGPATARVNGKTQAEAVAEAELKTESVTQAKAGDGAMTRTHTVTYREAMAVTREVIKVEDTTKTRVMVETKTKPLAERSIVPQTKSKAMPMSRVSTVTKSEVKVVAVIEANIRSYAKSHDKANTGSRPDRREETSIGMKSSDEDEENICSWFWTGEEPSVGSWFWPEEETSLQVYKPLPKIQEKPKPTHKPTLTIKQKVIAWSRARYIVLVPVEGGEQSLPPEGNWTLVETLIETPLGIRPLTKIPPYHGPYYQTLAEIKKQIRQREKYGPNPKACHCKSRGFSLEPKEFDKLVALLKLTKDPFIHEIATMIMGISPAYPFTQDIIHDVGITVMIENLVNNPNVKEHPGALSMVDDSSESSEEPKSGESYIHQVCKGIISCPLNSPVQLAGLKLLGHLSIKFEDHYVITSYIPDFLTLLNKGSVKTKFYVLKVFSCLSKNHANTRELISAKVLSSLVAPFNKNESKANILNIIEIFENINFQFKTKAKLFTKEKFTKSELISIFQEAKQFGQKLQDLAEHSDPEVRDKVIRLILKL
UniProt P53396, sequence (P53396 whole entry, looked up): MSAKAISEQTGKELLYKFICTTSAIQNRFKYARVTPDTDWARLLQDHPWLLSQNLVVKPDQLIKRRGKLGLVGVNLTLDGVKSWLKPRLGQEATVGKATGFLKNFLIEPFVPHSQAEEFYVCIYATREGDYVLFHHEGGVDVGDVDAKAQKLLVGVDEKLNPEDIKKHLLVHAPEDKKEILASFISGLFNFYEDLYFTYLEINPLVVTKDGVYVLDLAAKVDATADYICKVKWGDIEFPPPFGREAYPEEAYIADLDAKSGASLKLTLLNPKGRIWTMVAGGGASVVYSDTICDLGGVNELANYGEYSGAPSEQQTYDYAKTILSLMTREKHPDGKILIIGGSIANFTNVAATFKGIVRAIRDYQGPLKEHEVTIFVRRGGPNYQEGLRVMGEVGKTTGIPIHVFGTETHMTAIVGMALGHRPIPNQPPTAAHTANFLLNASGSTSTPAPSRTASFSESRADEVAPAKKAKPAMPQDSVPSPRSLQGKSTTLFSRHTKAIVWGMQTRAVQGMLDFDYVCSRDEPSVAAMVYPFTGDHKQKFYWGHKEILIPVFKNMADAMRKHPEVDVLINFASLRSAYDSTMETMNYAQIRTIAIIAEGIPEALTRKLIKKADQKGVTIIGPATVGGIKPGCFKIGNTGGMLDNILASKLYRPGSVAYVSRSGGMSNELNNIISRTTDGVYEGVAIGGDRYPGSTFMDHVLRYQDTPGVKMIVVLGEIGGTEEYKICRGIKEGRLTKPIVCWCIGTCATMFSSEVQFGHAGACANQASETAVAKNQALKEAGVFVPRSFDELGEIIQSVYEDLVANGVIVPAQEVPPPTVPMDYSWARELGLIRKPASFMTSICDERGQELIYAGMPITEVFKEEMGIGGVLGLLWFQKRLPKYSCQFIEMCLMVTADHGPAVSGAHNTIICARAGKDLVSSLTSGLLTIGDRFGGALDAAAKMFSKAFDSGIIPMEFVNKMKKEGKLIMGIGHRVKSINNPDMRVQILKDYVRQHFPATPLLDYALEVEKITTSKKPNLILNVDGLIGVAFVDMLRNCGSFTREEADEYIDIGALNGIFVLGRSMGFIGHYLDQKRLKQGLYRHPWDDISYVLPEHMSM
UniProt Q6NXE6, sequence (Q6NXE6 whole entry, looked up): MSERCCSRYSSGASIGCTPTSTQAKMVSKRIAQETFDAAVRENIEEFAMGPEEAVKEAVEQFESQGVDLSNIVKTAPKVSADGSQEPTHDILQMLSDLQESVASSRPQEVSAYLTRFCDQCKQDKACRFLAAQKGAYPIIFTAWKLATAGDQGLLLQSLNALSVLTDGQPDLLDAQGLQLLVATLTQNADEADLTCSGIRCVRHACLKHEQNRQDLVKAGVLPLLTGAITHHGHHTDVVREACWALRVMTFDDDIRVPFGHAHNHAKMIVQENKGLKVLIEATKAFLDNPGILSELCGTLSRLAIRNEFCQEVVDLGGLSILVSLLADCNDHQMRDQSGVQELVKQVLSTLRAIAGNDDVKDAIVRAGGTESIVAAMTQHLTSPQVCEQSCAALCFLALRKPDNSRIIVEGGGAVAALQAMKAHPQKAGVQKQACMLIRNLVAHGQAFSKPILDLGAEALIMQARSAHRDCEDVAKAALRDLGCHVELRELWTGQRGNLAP

With AP5B1 (UniProt Q2VPB7), the log2 fold change was 0.001 in the assay with nilotinib; -0.033 in [1]; 0.065 with dasatinib; -0.053 in assay [2]; -0.072 in [3]; -0.027 in the assay with quisinostat. The log2 fold change in the assay with tipifarnib was -0.087; in assay [4], 0.324 (active); in [5], -0.023; in assay [6], -0.036.

As to ACLY (UniProt P53396), the log2 fold change was -0.005 with nilotinib; -0.016 in assay [1]; -0.026 with dasatinib; -0.005 in assay [2]; 0.021 in [3]; 0.002 in the assay with quisinostat. For the same target, the log2 fold change is 0.016 with tipifarnib, -0.004 in assay [4], 0.018 in assay [5] and 0.014 in [6].

Take ANXA2 (UniProt H0YL33): the log2 fold change in the assay with nilotinib was -0.153; in [1] it was 0.008; in the assay with dasatinib it was -0.069; in [2], 0.074; in assay [3] it was 0.022; in the assay with quisinostat it was 0.134. Further, the log2 fold change in the assay with tipifarnib was 0.199; in assay [4] it was -0.196; in assay [5] it was -0.078; in assay [6] it was 0.089.

As for ARHGEF1 (UniProt M0QZR4), the log2 fold change is 0.009 with nilotinib; -0.031 in assay [1]; -0.058 in the assay with dasatinib; -0.016 in [2]; 0.022 in assay [3]; -0.02 with quisinostat. The log2 fold change with tipifarnib is 0.01; in [4], 0.015; in assay [5] it was 0.017; in [6] it was -0.015.

For the target ARMC6 (UniProt Q6NXE6), the log2 fold change is -0.001 with nilotinib; -0.006 in [1]; -0.055 with dasatinib; -0.017 in assay [2]; 0.013 in [3]; -0.057 with quisinostat. The log2 fold change with tipifarnib is 0; in [4] it was 0.094; in assay [5], 0.017; in assay [6], -0.031.

On to AGGF1 (UniProt Q8N302), for which the log2 fold change is 0.02 in the assay with nilotinib; 0.055 in assay [1]; 0.087 in assay [2]; -0.041 with quisinostat; -0.06 in the assay with tipifarnib; -0.007 in [4]. The results for the log2 fold change in [5] and in [6] were 0.075 and 0.024, respectively.

ACAT1, A0A5F9ZHJ0: the log2 fold change with nilotinib is -0.176; in assay [1] it was 0.063; in assay [2], 0.024; in the assay with tipifarnib, 0.07.

Consider ACBD6 (UniProt Q9BR61), for which the log2 fold change is -0.032 with nilotinib; 0.007 in assay [1]; 0.04 in the assay with dasatinib; 0.012 in assay [2]; 0.013 in assay [3]; -0.017 in the assay with quisinostat. Also, the log2 fold change was 0.013 in the assay with tipifarnib, -0.014 in [4], 0.06 in [5] and -0.04 in assay [6].

For the target AGPS (UniProt O00116), the log2 fold change is -0.014 with nilotinib; -0.021 in [1]; -0.033 in the assay with dasatinib; 0.05 in [2]; 0.008 in assay [3]; 0.064 with quisinostat. For the same target, the log2 fold change with tipifarnib was -0.015; in [4] it was 0.014; in assay [5], 0.004; in [6], 0.003.

Take ARGLU1 (UniProt Q9NWB6): the log2 fold change was -0.012 with nilotinib; -0.007 in assay [1]; 0.058 in the assay with dasatinib; -0.018 in assay [2]; 0.096 in assay [3]; 0.022 in the assay with quisinostat. In addition, the log2 fold change in the assay with tipifarnib is -0.043; in assay [4] it was -0.133; in [5], -0.012; in [6] it was 0.016.

For the target ARMCX5 (UniProt Q6P1M9), the log2 fold change in the assay with nilotinib was 0.035; in assay [1], 0.009; with dasatinib, -0.039; in assay [2], 0.037; in [3], -0.07; with tipifarnib, -0.023. The log2 fold change in assay [5] is 0.02; in assay [6] it was -0.027.

In the case of ACLY isoform 2 (UniProt P53396), the log2 fold change with nilotinib is 0.08; in assay [1], 0.038; in assay [2] it was 0.191; with quisinostat, 0.162; with tipifarnib, 0.02; in assay [4], -0.027. In addition, the log2 fold change in [5] was -0.062.

Turning to ACYP2 (UniProt P14621), the log2 fold change is -0.008 in the assay with nilotinib; -0.079 in assay [1]; 0.097 in [2]; -0.047 in the assay with quisinostat; 0.009 with tipifarnib; -0.009 in assay [4]. The log2 fold change was -0.026 in [5] and 0.019 in assay [6].

ADK, A0A5F9ZH76: the log2 fold change is -0.267 with nilotinib; 0.089 in assay [1]; 0.065 in assay [2]; 0.487 in the assay with tipifarnib; -0.083 in assay [5].

As to ARHGEF2 (UniProt V9GYF0), the log2 fold change was 0.029 with nilotinib; -0.119 in assay [1]; 0.02 in the assay with dasatinib; -0.113 in [2]; -0.139 in assay [3]; -0.23 in the assay with tipifarnib. In assay [5], the log2 fold change was 0.117.

Take AMDHD2 (UniProt Q9Y303): the log2 fold change with quisinostat was -0.001; in [4], 0.048.

Regarding ACTG1 (UniProt K7EM38), in assay [5], the log2 fold change is 0.171.

Turning to ALKBH7 (UniProt Q9BT30), the log2 fold change in the assay with nilotinib is -0.039; in [1], -0.04; in the assay with dasatinib it was -0.017; in [2], -0.452; in assay [3] it was -0.226; with quisinostat, 0.006. The log2 fold change in the assay with tipifarnib is 0.107; in assay [4], 0.044; in [6], -0.099.

With ALDH3A1 (UniProt P30838), the log2 fold change with dasatinib was 1.35 (active); in assay [3] it was -0.024; with quisinostat it was -0.381; in assay [4] it was -0.065; in [5] it was 0.055; in assay [6], -0.018.
